Assay results as given in the supplement of paper PMC11732987, “Enantioselective OTUD7B fragment discovery through chemoproteomics screening and high-throughput optimisation” (Communications Chemistry, 2025).

What was measured:
Assay in all cases: log2 ratio of Biotin-Ahx-Ub-VS probe labelling (fragment/DMSO); higher = less target engagement (more negative = stronger competition), active = hit call of the paper (q ≤ 0.05, log2 ratio ≤ -1)
Details in all cases: compound concentration: 200 uM; treatment time: 3 h
USP19 = biological target: T1, USP19 (UniProt O94966)
T1 sequence (whole entry): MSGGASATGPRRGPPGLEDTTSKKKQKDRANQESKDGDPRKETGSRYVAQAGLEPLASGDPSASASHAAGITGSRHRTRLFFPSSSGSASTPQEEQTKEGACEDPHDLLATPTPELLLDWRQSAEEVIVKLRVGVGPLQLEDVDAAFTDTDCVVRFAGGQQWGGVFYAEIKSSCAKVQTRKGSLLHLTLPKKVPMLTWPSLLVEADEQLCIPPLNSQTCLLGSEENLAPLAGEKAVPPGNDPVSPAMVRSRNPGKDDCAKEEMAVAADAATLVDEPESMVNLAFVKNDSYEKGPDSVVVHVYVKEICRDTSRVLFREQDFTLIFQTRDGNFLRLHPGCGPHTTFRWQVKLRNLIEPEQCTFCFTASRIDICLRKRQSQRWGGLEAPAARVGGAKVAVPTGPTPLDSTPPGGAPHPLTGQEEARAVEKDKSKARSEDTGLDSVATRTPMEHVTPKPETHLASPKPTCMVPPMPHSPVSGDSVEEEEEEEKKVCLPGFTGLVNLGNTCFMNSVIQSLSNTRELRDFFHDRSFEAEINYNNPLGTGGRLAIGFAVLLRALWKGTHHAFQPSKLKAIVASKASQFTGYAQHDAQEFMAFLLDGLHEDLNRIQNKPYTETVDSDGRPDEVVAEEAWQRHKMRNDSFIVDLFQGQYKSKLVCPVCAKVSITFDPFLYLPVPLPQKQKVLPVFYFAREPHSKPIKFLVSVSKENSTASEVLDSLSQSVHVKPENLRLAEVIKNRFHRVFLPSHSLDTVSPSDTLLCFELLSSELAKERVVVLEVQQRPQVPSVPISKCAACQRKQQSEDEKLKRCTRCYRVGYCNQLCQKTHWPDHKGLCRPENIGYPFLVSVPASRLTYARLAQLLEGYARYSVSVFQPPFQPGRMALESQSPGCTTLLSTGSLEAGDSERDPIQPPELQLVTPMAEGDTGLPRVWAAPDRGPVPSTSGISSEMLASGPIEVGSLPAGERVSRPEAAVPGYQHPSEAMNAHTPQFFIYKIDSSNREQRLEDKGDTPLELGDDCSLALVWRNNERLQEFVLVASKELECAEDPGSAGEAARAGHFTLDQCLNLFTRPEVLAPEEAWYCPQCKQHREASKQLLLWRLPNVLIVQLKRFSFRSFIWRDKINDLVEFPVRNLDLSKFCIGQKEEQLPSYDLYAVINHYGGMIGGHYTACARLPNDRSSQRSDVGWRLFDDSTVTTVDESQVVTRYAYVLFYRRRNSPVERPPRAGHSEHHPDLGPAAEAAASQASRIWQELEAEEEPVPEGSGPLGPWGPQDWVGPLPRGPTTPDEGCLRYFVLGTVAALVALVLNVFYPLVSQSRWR
Outline: (§1)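 The table lists average log2 ratios of fragment over vehicle, from an unpaired t-test on global-median-normalised Spectronaut label-free quantities. Proteins with ≥2 unique peptides were used. Samples were HEK293T lysate (495 µg) treated in triplicate with fragment at 200 µM or vehicle for 3 h, then with Biotin-Ahx-Ub-VS (0.5 µM final) for 1 h, with labelled DUBs NeutrAvidin-enriched and run by diaPASEF LC-MS/MS.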

USP22 = biological target: T2, USP22 (UniProt Q9UPT9)
T2 sequence (whole entry): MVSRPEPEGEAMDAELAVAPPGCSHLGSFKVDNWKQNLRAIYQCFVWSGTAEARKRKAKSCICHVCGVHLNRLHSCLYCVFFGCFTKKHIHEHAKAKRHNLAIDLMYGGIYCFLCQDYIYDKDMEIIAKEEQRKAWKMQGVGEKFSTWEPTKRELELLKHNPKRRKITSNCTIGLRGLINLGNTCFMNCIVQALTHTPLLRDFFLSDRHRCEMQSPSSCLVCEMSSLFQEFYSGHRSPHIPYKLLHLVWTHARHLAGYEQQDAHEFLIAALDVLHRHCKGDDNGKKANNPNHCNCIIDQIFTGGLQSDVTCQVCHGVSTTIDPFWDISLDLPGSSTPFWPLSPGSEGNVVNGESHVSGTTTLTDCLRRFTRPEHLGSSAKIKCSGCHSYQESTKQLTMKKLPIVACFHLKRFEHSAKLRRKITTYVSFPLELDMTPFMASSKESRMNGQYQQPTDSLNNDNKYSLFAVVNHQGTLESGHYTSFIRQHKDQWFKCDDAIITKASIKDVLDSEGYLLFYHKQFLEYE
Outline: as §1

USP24 = USP24 (UniProt Q9UPU5)
Outline: as §1

USP25 = biological target: T3, USP25 (UniProt Q9UHP3)
T3 sequence (whole entry): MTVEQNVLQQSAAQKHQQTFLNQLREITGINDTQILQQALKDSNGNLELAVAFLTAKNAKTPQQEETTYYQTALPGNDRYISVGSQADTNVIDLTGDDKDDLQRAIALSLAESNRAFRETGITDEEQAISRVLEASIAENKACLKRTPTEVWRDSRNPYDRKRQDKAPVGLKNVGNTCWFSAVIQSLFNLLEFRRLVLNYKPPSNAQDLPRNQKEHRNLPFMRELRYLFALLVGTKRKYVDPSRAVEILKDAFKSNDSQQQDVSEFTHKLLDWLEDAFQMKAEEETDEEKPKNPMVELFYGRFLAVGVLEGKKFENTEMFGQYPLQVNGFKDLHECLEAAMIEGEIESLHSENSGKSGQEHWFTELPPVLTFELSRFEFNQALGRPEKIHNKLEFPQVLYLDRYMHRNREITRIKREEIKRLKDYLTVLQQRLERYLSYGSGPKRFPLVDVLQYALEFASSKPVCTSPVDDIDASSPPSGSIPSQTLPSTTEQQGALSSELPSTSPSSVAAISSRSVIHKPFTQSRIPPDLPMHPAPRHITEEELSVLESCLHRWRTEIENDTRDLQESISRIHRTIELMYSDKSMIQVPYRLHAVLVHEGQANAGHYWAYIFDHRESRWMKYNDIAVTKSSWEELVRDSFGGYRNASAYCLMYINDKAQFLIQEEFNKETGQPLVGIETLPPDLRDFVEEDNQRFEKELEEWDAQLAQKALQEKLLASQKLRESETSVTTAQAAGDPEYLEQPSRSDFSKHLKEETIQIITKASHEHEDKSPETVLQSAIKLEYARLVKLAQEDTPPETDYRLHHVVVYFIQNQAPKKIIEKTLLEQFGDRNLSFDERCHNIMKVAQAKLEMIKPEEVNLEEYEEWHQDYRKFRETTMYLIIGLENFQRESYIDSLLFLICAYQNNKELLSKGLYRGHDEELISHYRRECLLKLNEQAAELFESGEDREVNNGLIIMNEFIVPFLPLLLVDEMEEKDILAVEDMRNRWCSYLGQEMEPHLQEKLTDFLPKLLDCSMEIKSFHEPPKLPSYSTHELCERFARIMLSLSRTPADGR
Outline: as §1

USP28 = biological target: T4, USP28 (UniProt Q96RU2)
T4 sequence (whole entry): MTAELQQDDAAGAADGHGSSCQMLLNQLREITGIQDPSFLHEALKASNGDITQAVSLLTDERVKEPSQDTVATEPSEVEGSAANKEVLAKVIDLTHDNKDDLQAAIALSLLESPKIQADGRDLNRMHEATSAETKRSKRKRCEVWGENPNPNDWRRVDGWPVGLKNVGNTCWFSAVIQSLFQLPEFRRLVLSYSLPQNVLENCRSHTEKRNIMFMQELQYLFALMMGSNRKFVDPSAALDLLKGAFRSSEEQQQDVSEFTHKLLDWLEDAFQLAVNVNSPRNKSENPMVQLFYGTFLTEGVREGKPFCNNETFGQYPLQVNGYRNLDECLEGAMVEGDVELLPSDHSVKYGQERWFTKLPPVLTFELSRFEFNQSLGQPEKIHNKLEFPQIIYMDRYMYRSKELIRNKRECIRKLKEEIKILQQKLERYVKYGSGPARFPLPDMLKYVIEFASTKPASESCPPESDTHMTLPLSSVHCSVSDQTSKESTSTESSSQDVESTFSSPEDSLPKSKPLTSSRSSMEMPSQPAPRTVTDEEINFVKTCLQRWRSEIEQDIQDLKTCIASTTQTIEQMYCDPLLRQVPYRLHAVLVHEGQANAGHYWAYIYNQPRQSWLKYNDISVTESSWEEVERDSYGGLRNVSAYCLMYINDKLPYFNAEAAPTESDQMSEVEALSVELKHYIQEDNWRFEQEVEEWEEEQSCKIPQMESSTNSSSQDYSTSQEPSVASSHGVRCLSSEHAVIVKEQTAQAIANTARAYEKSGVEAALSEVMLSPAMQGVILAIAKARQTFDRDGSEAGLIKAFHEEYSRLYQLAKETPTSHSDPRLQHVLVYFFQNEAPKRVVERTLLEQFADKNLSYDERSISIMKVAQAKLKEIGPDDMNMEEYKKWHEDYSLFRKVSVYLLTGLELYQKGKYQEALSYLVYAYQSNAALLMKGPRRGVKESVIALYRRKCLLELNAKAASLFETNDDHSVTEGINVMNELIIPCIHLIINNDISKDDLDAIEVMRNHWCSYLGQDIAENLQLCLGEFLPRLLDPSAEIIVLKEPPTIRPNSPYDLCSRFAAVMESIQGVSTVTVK
Outline: as §1

Measured: log2 ratio of Biotin-Ahx-Ub-VS probe labelling

Sequence of USP24 (Q9UPU5 whole entry): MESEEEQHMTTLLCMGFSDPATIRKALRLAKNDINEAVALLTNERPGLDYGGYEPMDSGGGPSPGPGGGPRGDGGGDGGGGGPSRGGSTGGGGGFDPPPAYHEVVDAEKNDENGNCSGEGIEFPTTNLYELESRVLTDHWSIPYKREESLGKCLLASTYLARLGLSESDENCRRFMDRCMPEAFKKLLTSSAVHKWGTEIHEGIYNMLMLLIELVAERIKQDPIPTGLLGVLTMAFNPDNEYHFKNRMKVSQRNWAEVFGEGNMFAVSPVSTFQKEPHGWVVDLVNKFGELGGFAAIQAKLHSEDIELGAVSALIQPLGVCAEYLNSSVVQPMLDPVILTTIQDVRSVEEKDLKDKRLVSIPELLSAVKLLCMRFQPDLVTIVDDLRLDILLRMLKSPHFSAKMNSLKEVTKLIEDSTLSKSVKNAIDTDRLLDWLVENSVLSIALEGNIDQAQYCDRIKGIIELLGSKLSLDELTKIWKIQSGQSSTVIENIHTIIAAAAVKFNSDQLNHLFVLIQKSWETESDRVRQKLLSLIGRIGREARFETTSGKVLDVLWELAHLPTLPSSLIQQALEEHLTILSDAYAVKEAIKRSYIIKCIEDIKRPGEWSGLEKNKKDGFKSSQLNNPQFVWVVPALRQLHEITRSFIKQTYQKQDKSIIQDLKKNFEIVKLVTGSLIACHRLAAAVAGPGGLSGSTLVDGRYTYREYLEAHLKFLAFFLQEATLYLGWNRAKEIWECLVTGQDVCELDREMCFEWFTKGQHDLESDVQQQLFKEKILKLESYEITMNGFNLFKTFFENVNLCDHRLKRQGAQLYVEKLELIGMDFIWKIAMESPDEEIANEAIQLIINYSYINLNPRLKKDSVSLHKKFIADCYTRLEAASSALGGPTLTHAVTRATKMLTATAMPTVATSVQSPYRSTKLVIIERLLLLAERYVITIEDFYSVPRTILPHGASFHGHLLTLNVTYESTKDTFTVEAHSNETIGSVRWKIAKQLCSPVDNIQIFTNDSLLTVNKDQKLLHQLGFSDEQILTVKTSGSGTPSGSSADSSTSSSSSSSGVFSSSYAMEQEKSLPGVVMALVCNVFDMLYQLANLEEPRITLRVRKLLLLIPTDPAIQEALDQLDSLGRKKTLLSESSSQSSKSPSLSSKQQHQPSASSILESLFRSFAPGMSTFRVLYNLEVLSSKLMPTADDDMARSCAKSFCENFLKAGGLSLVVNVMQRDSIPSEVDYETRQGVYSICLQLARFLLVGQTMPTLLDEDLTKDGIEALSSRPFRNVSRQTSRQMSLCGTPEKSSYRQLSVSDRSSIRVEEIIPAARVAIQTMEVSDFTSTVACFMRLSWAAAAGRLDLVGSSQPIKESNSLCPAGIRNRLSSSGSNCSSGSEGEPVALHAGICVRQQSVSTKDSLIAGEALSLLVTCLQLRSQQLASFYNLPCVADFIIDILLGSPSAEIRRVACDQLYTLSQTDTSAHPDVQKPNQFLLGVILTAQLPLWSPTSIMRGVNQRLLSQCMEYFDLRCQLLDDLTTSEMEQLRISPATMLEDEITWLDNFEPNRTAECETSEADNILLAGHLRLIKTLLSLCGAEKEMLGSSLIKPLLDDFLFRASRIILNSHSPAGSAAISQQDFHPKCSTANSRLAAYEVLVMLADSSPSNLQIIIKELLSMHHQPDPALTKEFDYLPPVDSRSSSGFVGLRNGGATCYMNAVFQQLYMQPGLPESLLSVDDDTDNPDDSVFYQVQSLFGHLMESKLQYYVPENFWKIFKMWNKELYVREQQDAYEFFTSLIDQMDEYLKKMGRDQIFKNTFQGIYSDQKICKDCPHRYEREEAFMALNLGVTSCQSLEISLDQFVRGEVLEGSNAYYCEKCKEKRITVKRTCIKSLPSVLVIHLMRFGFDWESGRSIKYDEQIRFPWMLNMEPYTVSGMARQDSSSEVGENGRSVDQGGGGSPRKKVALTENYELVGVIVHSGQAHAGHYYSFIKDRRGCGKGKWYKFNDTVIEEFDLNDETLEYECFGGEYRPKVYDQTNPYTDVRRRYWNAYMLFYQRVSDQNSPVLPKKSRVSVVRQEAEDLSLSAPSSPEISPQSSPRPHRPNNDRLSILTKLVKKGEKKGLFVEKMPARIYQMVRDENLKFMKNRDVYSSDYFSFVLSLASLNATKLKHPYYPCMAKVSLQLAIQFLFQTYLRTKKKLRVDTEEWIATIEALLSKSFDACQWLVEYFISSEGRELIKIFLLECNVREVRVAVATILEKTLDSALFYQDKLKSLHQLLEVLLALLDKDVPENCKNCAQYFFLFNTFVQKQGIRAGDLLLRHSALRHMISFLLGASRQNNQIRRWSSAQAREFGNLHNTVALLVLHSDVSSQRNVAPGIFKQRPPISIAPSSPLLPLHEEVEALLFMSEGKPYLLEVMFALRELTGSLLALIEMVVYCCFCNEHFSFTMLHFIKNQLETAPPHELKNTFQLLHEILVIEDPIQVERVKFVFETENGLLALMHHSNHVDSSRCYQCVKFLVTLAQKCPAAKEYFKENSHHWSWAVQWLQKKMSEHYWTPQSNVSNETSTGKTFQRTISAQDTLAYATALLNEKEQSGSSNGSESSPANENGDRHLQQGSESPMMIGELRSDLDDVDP

O=C(CCl)N1CCCC1c1ccsc1 (stereo not given)
inactive: USP19 -0.475 | USP22 -0.304 | USP24 -0.738 | USP25 -0.456 | USP28 -0.704
